Measured values reported in PubChem BioAssay AID1159580 (chemical genetic matrix, 2015).
Values joined by “and” are separate entries in the source; they are usually repeats but may differ in a detail not shown here. Equal values may be shown once. Screen size: about 5,500 compounds; about 2,000 (36%) were called active. Inconclusive results (about 18%) are left out. Rule as the data show it: active = normalized growth mostly below about 0.91 (no sharp cut-off); inconclusive = no clear call, values can overlap the other calls; inactive = mostly above about 0.92. The list shows a part of the results.

Experiment: chemical genetic growth profiling, strain panel (AID 1159580);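 also: tested at 20 µM; growth read once vehicle control cultures reached saturation at 30 °C; 1 = growth at the plate median or of vehicle wells; lower values mean less growth of the strain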
Settings: growth OD

Measured: normalized growth

O=c1[nH]c2cc(Cl)c(Cl)cc2[nH]c1=O
active: S. cerevisiae deletion strains, locus YLR330W, strain CHS5, hits give low values 0.894
inactive: S. cerevisiae deletion strains, locus YJR075W, strain HOC1, hits give low values 1 and 1.01 | S. cerevisiae deletion strains, locus YKL009W, strain mrt4, hits give low values 1.02 | S. cerevisiae deletion strains, locus YKL068W, hits give low values 1.02 | S. cerevisiae deletion strains, locus YKL085W, strain MDH1 (second series), hits give low values 1.01 | S. cerevisiae deletion strains, locus YKL085W, strain MDH1, hits give low values 1.01 | S. cerevisiae deletion strains, locus YKL160W, strain elf1, hits give low values 0.988 | S. cerevisiae deletion strains, locus YKL190W, strain CNB1, hits give low values 1.01 | S. cerevisiae deletion strains, locus YKR001C, strain vps1, hits give low values 1.05 | S. cerevisiae deletion strains, locus YKR026C, strain gcn3, hits give low values 0.989 | S. cerevisiae deletion strains, locus YKR091W, strain srl3, hits give low values 0.987 | S. cerevisiae deletion strains, locus YLL001W, strain dnm1, hits give low values 0.992 | S. cerevisiae deletion strains, locus YLL026W, hits give low values 0.988 | S. cerevisiae deletion strains, locus YLL041C, strain sdh2, hits give low values 0.995 | S. cerevisiae deletion strains, locus YLR027C, strain aat2, hits give low values 0.957 | S. cerevisiae deletion strains, locus YLR039C, strain RIC1, hits give low values 1.04 | S. cerevisiae deletion strains, locus YLR058C, strain SHM2, hits give low values 1.01 | S. cerevisiae deletion strains, locus YLR102C, strain apc9, hits give low values 1.02 | S. cerevisiae deletion strains, locus YLR221C, strain rsa3, hits give low values 0.955 | S. cerevisiae deletion strains, locus YLR258W, strain gsy2, hits give low values 0.99 | S. cerevisiae deletion strains, locus YLR262C, strain YPT6 (second series), hits give low values 0.989 | S. cerevisiae deletion strains, locus YLR262C, strain YPT6, hits give low values 1.04 | S. cerevisiae deletion strains, locus YLR268W, strain sec22, hits give low values 1.03 | S. cerevisiae deletion strains, locus YLR320W, strain mms22, hits give low values 0.963 | S. cerevisiae deletion strains, locus YLR342W, strain FKS1 (second series), hits give low values 0.99 | S. cerevisiae deletion strains, locus YLR342W, strain FKS1, hits give low values 0.988 | S. cerevisiae deletion strains, locus YLR357W, strain rsc2, hits give low values 0.984 | S. cerevisiae deletion strains, locus YLR370C, strain arc18, hits give low values 0.995 | S. cerevisiae deletion strains, locus YLR371W, strain rom2, hits give low values 1.03 | S. cerevisiae deletion strains, locus YLR384C, strain iki3, hits give low values 1.01 | S. cerevisiae deletion strains, locus YLR418C, strain cdc73, hits give low values 1.07 | S. cerevisiae deletion strains, locus YML016C, strain PPZ1, hits give low values 1.01 | S. cerevisiae deletion strains, locus YML032C, strain rad52, hits give low values 1.04 | S. cerevisiae deletion strains, locus YML120C, strain ndi1, hits give low values 1.02 | S. cerevisiae deletion strains, locus YML124C, strain tub3, hits give low values 1.02 | S. cerevisiae deletion strains, locus YMR058W, strain fet3, hits give low values 0.994 | S. cerevisiae deletion strains, locus YMR078C, strain ctf18, hits give low values 1.03 | S. cerevisiae deletion strains, locus YMR125W, strain sto1, hits give low values 0.994 | S. cerevisiae deletion strains, locus YMR129W, hits give low values 1.01 | S. cerevisiae deletion strains, locus YMR205C, strain PFK2, hits give low values 0.974 | S. cerevisiae deletion strains, locus YMR223W, strain ubp8, hits give low values 1.03 | S. cerevisiae deletion strains, locus YMR231W, strain pep5, hits give low values 0.996 | S. cerevisiae deletion strains, locus YMR263W, strain SAP30, hits give low values 1 | S. cerevisiae deletion strains, locus YMR307W, strain GAS1, hits give low values 1.03 and 1.01 | S. cerevisiae deletion strains, locus YNL067W, strain RPL9B, hits give low values 1.01 | S. cerevisiae deletion strains, locus YNL071W, strain lat1, hits give low values 0.999 | S. cerevisiae deletion strains, locus YNL128W, strain TEP1, hits give low values 1.02 | S. cerevisiae deletion strains, locus YNL153C, strain GIM3, hits give low values 1.01 | S. cerevisiae deletion strains, locus YNL175C, strain NOP13, hits give low values 0.996 | S. cerevisiae deletion strains, locus YNL197C, strain WHI3, hits give low values 0.975 | S. cerevisiae deletion strains, locus YNL209W, strain ssb2, hits give low values 1 | S. cerevisiae deletion strains, locus YNL224C, strain SQS1, hits give low values 1 | S. cerevisiae deletion strains, locus YNL233W, strain BNI4, hits give low values 1 | S. cerevisiae deletion strains, locus YNL248C, strain rpa49, hits give low values 1.01 | S. cerevisiae deletion strains, locus YNL250W, strain rad50, hits give low values 1.03 | S. cerevisiae deletion strains, locus YNL271C, strain bni1, hits give low values 1.04 | S. cerevisiae deletion strains, locus YNL298W, strain CLA4, hits give low values 1.03 | S. cerevisiae deletion strains, locus YNL307C, strain MCK1, hits give low values 1.04 | S. cerevisiae deletion strains, locus YNL322C, strain KRE1 (second series), hits give low values 0.985 | S. cerevisiae deletion strains, locus YNL322C, strain KRE1, hits give low values 1 | S. cerevisiae deletion strains, locus YNR049C, strain mso1, hits give low values 0.992 | S. cerevisiae deletion strains, locus YNR052C, strain pop2, hits give low values 1.03 | S. cerevisiae deletion strains, locus YOL006C, strain TOP1, hits give low values 1.05 | S. cerevisiae deletion strains, locus YOL012C, strain htz1 1.66 | S. cerevisiae deletion strains, locus YOL147C, strain pex11, hits give low values 1.03 | S. cerevisiae deletion strains, locus YOR001W, strain rrp6, hits give low values 0.959 | S. cerevisiae deletion strains, locus YOR061W, strain CKA2, hits give low values 1.02 | S. cerevisiae deletion strains, locus YOR069W, strain VPS5, hits give low values 1.01 | S. cerevisiae deletion strains, locus YOR070C, strain gyp1, hits give low values 0.97 | S. cerevisiae deletion strains, locus YOR080W, strain dia2, hits give low values 0.983 | S. cerevisiae deletion strains, locus YOR083W, strain WHI5 (second series), hits give low values 0.984 | S. cerevisiae deletion strains, locus YOR083W, strain WHI5, hits give low values 0.982 | S. cerevisiae deletion strains, locus YOR106W, strain vam3, hits give low values 1.01 | S. cerevisiae deletion strains, locus YOR136W, strain idh2, hits give low values 1.04 | S. cerevisiae deletion strains, locus YOR144C, strain elg1, hits give low values 1.02 | S. cerevisiae deletion strains, locus YOR184W, strain ser1, hits give low values 1.03 | S. cerevisiae deletion strains, locus YOR265W, strain rbl2, hits give low values 0.987 | S. cerevisiae deletion strains, locus YOR270C, strain vph1, hits give low values 0.96 | S. cerevisiae deletion strains, locus YOR290C, strain snf2, hits give low values 0.971 | S. cerevisiae deletion strains, locus YOR316C, strain cot1, hits give low values 1.02 | S. cerevisiae deletion strains, locus YPL051W, strain arl3, hits give low values 0.961 | S. cerevisiae deletion strains, locus YPL055C, strain LGE1, hits give low values 1.02 | S. cerevisiae deletion strains, locus YPL078C, strain atp4, hits give low values 0.997 | S. cerevisiae deletion strains, locus YPL106C, strain sse1, hits give low values 0.97 | S. cerevisiae deletion strains, locus YPL240C, strain hsp82, hits give low values 0.988 | S. cerevisiae deletion strains, locus YPL241C, strain CIN2, hits give low values 1.01 | S. cerevisiae deletion strains, locus YPR119W, strain clb2, hits give low values 1.03 | S. cerevisiae deletion strains, locus YPR141C, strain kar3, hits give low values 1.03 | S. cerevisiae deletion strains, locus YPR163C, strain tif3, hits give low values 1.04 | S. cerevisiae deletion strains, locus YPR167C, strain met16, hits give low values 1.02 | S. cerevisiae deletion strains, strain wtn01, hits give low values 1.02 | S. cerevisiae strains, strain wild type, hits give low values 1.01
